Source: PubChem (several laboratories)
Rows were chosen to be rich in hits. Some 3.5% of all compounds tested hit in one or more screens of this group.
LEDGF integ inh = blocks HIV-1 LEDGF/p75-dependent DNA integration | AID 743269 | TR-FRET IN-LEDGF/p75 DNA integration, Eu/Cy5 | 0.64% of 370,000 active | inhibition, % at 3.7 µM;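 active = inhibition above the screen-wide mean plus 3 SD, cut at about 13% in these data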;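 note: signal is the Cy5 over europium emission ratio at 671 and 618 nm; 0% = plate median of compound wells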
rCAG binder = molecules binding r(CAG) RNA repeats | r(CAG) RNA repeat, TO-PRO-1 dye displacement fluorescence | inhibition, % at 3 µM | 1.3% of 370,000 active;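 active = inhibition above the plate cutoff, the mean of all test compounds on that plate plus 3 SD, cut at about 35% in these data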;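 note: 0% = DMSO alone and 100% = 100 µM mitoxantrone as full dye displacement; higher means more dye released from RNA so lower well fluorescence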
UHRF1 MBD2 ctr = UHRF1 methyl-DNA binding inhibition; AID 687016; inhibition, % at 4.4 µM; UHRF1 binding to methylated oligo, TR-FRET; 0.75% of 370,000 active; in the data active = inhibition above about 21%;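 note: UHRF1 SRA domain binding a hemimethylated CpG hairpin DNA probe; 0% = median of test compound wells and 100% = reference inhibitor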
Target sequence (Q96T88 whole entry, looked up, the tested form may be a part): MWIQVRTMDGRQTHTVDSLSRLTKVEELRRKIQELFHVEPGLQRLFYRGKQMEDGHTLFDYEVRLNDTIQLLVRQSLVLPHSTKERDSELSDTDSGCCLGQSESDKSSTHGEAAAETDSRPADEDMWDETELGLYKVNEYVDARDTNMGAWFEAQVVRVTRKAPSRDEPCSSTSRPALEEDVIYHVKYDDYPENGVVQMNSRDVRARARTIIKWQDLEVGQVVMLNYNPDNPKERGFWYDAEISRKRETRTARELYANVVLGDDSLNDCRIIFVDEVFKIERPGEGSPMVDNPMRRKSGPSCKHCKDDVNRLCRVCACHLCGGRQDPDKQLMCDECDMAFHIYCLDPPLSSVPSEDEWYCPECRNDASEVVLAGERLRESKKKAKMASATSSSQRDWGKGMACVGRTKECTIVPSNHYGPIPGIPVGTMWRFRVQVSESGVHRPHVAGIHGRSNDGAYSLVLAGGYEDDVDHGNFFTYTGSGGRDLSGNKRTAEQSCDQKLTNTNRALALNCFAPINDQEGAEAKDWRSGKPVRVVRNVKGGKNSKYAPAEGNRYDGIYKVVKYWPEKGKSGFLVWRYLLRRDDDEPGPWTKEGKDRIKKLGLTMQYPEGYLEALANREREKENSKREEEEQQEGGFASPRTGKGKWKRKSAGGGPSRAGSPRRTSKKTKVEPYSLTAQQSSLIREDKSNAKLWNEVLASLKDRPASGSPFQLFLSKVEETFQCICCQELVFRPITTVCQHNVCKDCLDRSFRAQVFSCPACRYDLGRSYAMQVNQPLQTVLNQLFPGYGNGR
MBD2 inh = blocks human MBD2 binding to methylated DNA. Q9UBB5. TR-FRET, MBD2 binding to methylated oligonucleotide. inhibition, % at 4.4 µM. 0.31% of 370,000 active. AID 686964; in the data active = inhibition above about 13%
DNMT1 inh = inhibitors of human DNMT1; inhibition (reported as % activation of signal), % at 10 µM; P26358; 0.83% of 360,000 active; AID 588458; DNMT1 molecular beacon, Hinp1I cleavage, fluorescence; in the data active = inhibition above about 50%
PG9 Ab binder = PG9 antibody binding by small molecule | TR-FRET gp120-PG9 antibody binding | inhibition, % at 6.7 µM | 0.43% of 360,000 active; in the data active = inhibition above about 8.5%
An asterisk follows results filed as active; . = no result given.

SMILES	LEDGF integ inh	rCAG binder	UHRF1 MBD2 ctr	MBD2 inh	DNMT1 inh	PG9 Ab binder
COc1ccc(S(=O)(=O)NCC2CCCN(Cc3cn(C)nc3C)C2)cc1 (stereo not given)	1	0	-2	-4	4	0
CCOc1ccccc1NC(=O)CSc1nc(N)c(C#N)cc1C#N	0	4	-1	0	1	66*
N#Cc1ccc(N)cc1OCCCN1CCCCC1	0	0	1	7	2	-1
CCOC(=O)c1c(NC(=O)C2CCCCC2C(=O)O)sc2c1CCCCC2 (stereo not given)	6	45*	-1	-5	-2	3
CN(CCOC(=O)c1cc2ccccc2o1)C1CN(Cc2cn(Cc3ccccc3C(F)(F)F)nn2)S(=O)(=O)C1 (stereo not given)	-2	6	10	12	.	.
CCOc1ccc(C(=O)NCC(=O)OCc2c(C)noc2C)cc1	1	-3	-1	-1	0	-2
O=C(c1cccs1)N1CCN(Cc2ccccn2)CC1	10	3	24*	11	1	-1
Cc1cc(C)c2cc(CN(Cc3ccco3)C(=S)NCC3CCCO3)c(=O)[nH]c2c1 (stereo not given)	-1	2	45*	4	-5	-1
O=C(COC(=O)/C=C/c1cccc(C(F)(F)F)c1)NCc1ccco1	28*	-4	2	6	0	0
CN(C)C(=O)CNc1ccn2nc(-c3cccc(Cl)c3)cc2n1	0	5	-1	-7	-2	1
CC1(C)Cc2c(c(-c3ccccc3)[nH]c(=O)c2C#N)CS1	-1	0	0	0	0	1
Cc1ccc(-c2cnc(NC(=O)c3cccc(Br)c3)s2)c(C)c1	-2	2	26*	13	0	1
CC(=O)N1CC2(CC(c3ccccc3F)=NO2)CN1c1ccc(Cl)cc1 (stereo not given)	0	1	22*	8	-2	0
Cc1ccccc1N=Cc1cccc(O)c1O	.	.	.	.	-10	.
C=CS(=O)(=O)N(Cc1ccc(F)cc1)C(=C)C(=O)OC	-2	3	0	4	.	.
C[C@@H]1CN([C@@H](C)CO)C(=O)c2cc(C#CC3CCCCC3)cnc2O[C@@H]1CN(C)S(=O)(=O)c1ccc(F)cc1	3	7	21*	11	2	-2
CCOc1ccc(S(=O)(=O)N2CCN(Cc3ccco3)CC2)cc1	6	25	27*	7	-1	-4
COc1ccc(NC(=O)c2nnn(CC(=O)Nc3ccc4c(c3)OCO4)c2N)cc1OC	-5	16	0	0	-2	0
Cc1n[nH]c(=S)n(NC(=O)CC(=O)Nn2c(=S)[nH]nc(C)c2=O)c1=O	-33	1	-12	-5	-7	-4
COc1ccc(-c2nc3ccc(C)cn3c2NCc2ccccc2)cc1SC1CCCCC1	.	.	.	.	60*	.
CCOC(=O)c1sc(NC(=O)CSc2nc(C)cc(C)n2)c(C#N)c1C	-2	9	-1	-3	-13	1
COc1ccc(N2C(=O)N3[C@H](c4ccc(Cl)cc4)[C@@H]4C(=O)N(C5CCCCC5)C(=O)[C@@H]4[C@]3(C)C2=O)cc1	1	4	22*	7	-4	-3
O=C(O)c1cc(C(=O)O)c(-c2ccccc2)c(C(=O)O)c1	-1	1	-1	-2	0	-1
CCCC/C=C1/[C@H](c2ccccc2)N(C)C2=N[C@H](c3ccccc3)CC(=O)N21	-4	.	0	3	.	.
CCOc1ccc(N(CC(=O)Nc2c(C)n(C)n(-c3ccccc3)c2=O)S(=O)(=O)c2cccs2)cc1	3	0	-2	-2	.	.
SMILES	LEDGF integ inh	rCAG binder	UHRF1 MBD2 ctr	MBD2 inh	DNMT1 inh	PG9 Ab binder
CCCCN1C[C@H](CSC)[C@@H](CC(=O)Nc2ccc(OC)cc2)C1=O	0	0	3	0	3	0
COC(=O)c1ccc2nc(-c3ccco3)c(Cc3ccccc3)n2c1	9	25	22*	1	0	-1
COC(=O)C1CN(Cc2ccccc2)CCS(=O)(=O)N1Cc1cn(Cc2ccccc2)nn1 (stereo not given)	6	-2	9	6	.	.
Oc1ccc(Nc2nc(-c3ccccc3O)nc3ccccc23)cc1	-2	43*	-2	-1	-7	0
O=C(NC1CCCC1)C(c1ccccc1)n1c(Cc2cc(F)cc(F)c2)nc2ccccc21 (stereo not given)	0	3	1	5	.	-2
C[C@H]1CN([C@@H](C)CO)S(=O)(=O)c2ccc(C#CC3CC3)cc2O[C@H]1CN(C)C(=O)c1cccnc1	4	1	6	0	0	0
CC(O)(CC(=O)CC(=O)c1ccccc1)c1ccccc1 (stereo not given)	2	4	43*	0	2	0
Cc1cc(NS(=O)(=O)c2ccc(NC(=O)CSc3nc4ncc(Br)cc4[nH]3)cc2)nc(C)n1	-6	11	39*	3	1	0
CC(=O)N1CCN(c2ccc(NCc3ccc(Br)o3)cc2)CC1	28*	-2	-3	-5	-3	-8
CCOc1cc(NCCN2CCOCC2)c([N+](=O)[O-])cc1OCC	1	7	24*	-22	-2	-7
Cc1ccc(C(=O)c2coc3c2C(=O)C(=O)c2ccccc2-3)cc1	-2	12	-1	-10	-6	-3
CCCCN1CC(COCc2ccccc2)Oc2cccc(Oc3ccc(SC)c(C)c3)c2S1(=O)=O (stereo not given)	-2	4	23*	13	.	-3
O=C(O)C1=NN(c2cc(Cl)c(S(=O)(=O)O)cc2Cl)C(=O)C1	11	5	31*	7	29	-2
CO[C@H]1CN(C)C(=O)c2ccc(NC(=O)C3CCC3)cc2OC[C@H](C)N(Cc2ccc(F)cc2)C[C@@H]1C	-3	4	0	1	.	-1
COC(=O)C1CN(C2CCCC2)CCS(=O)(=O)N1Cc1cn(Cc2ccccc2)nn1 (stereo not given)	-1	2	14	8	.	.
COC(=O)c1ccccc1NC(=O)Cn1cnc2c1c(=O)n(C)c(=O)n2C	3	5	-1	-3	-1	0
CCC(=O)Nc1nc2ccccc2n1Cc1ccccc1	6	-4	-2	2	-1	-1
CCCc1nc2c(C)cc(Br)cn2c1Cc1cccc(Cl)c1	0	3	24*	9	.	1
C#CCN1CC(N(C)CCOC(=O)c2cc(C)cc(C)c2)CS1(=O)=O (stereo not given)	0	-2	-1	-5	.	.
COc1ccc(S(=O)(=O)n2cccc2)cc1	-5	2	23*	-1	-1	-1
O=C(Oc1cc2oc(=O)c3c(c2cc1Cl)CCCC3)c1ccco1	1	1	24*	12	6	-1
O=[N+]([O-])c1ccc(O)c(C=NNc2ccc(S(=O)(=O)O)cc2)c1	-1	5	24*	1	46	-14
COC(=O)c1ccc2nc(-c3ccc(Cl)cc3)c(Cc3ccc(OC)cc3C)n2c1	1	11	25*	10	.	0
